For 31 compounds, inhibition results are on record in ChEMBL document CHEMBL1961873, “Compounds: GSK PKIS; Assays: Nanosyn kinase panel” (2012).

“And” between values parts separate entries of the source, which are not always exact repeats. Identical values can stand only once.

The first experiment deals with Tyrosine-protein kinase Yes (Homo sapiens) (UniProt P07947). To be noted: at 0.1 µM.
Sequence of Tyrosine-protein kinase Yes (Homo sapiens) (P07947 2-543 limits assumed): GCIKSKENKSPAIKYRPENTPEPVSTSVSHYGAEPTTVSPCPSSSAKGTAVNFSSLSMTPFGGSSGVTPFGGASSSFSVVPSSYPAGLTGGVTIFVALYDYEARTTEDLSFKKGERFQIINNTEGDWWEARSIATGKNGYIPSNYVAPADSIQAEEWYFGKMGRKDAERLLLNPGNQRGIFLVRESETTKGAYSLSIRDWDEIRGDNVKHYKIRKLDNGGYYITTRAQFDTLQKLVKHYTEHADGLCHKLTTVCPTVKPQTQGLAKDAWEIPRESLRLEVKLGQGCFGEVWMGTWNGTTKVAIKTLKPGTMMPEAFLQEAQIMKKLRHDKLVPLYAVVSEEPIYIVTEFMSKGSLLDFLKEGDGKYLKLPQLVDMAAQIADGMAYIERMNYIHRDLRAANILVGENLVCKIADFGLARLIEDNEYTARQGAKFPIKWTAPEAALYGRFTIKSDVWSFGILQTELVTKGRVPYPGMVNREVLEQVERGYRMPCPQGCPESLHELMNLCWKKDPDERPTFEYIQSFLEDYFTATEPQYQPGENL
In the case of `O=C1Nc2ccccc2/C1=C1\CCc2cc(O)ccc21`, the inhibition (as a rule, the change of the read-out against control, counted positive when it falls) is 3.94%.
With `CCS(=O)(=O)c1ccc(OC)c(Nc2ncc(-c3cccc(C(C)=O)c3)o2)c1`, the inhibition came out at 18.6%.
For `Cc1ccc(-c2cc3c(NC(=O)C4CC4)ncnc3o2)cc1`, the inhibition was determined as 6%.
As to `COc1ccc(-c2nn3ncccc3c2-c2ccnc(Nc3ccc(F)c(F)c3)n2)cc1`, the inhibition was 39.5%.
Same read-out and setting: as for `O=C(Nc1n[nH]c2nnc(-c3cccnc3)cc12)C1CC1`, the figure is 1.69%.
Regarding `O=C(O[C@H]1CN[C@H](C#Cc2cc3ncnc(Nc4ccc5c(ccn5Cc5cc(F)ccc5F)c4)c3s2)C1)N1CCOCC1`, the inhibition worked out at 0.85%.
The same measure, in the same setting: the value for `COc1cccc(Nc2nccc(-c3cnn4ncccc34)n2)c1` was 3.57%.
The same measure, in the same setting: the value for `Nc1nccc(-c2c(-c3ccc(F)cc3)ncn2C2CCNCC2)n1` was -1.29% and 0.36%.
Still for that read-out and setting: the value for `NC(=O)c1ccc2c(-c3ccnc(NCCCO)n3)c(-c3ccc(F)cc3)nn2c1` was 2.77%; that for `CS(=O)(=O)Nc1ccc(-c2cc(-c3ccccc3)cc(C(N)=O)c2N)cc1` was 0.79%; that for `CS(=O)(=O)Nc1ccc(-c2ccc3c(NC(=O)C4CC4)n[nH]c3c2)cc1` was -0.59%.
With `Cn1c(-c2nonc2N)nc2cnccc21`, the inhibition came to 1.37%.
Still for that read-out and setting: the value for `CC1=C(C(=O)Nc2ccc3[nH]ncc3c2)C(c2ccc(F)cc2)N=C(c2ccc(C(F)(F)F)nc2)N1` (configuration not stated) was 1.26%.
`c1ccc(-c2n[nH]cc2-c2ccnc(-c3ccc(OCCn4ccnc4)cc3)c2)nc1`: the inhibition was determined as 1.05%.
With `CS(=O)(=O)CCNCc1ccc(-c2ccc3ncnc(Nc4ccc(OCc5cccc(C(F)(F)F)c5)cc4)c3c2)o1`, the inhibition was found to be 0.5%.
The same measure, in the same setting: the value for `FC(F)(F)CNc1nccc(-c2cnn3ncccc23)n1` was 1.28%; that for `COc1ccc2ncn(-c3cc(O[C@H](C)c4ccccc4C(F)(F)F)c(C(N)=O)s3)c2c1` was -2.36%.
On the same count and under the same terms, as for `N#Cc1cccc(Nc2ncc(-c3ccccc3)o2)c1`, the figure is 2.87%; as for `CCN1CCC(C(=O)Nc2n[nH]c3nnc(-c4cccc(F)c4F)cc23)CC1`, 2.36%; as for `CNC(=O)c1ncccc1Nc1nc(Nc2cc3c(cc2OC)CCCN3C(=O)CN(C)C)nc2[nH]ccc12`, 0.73%.
The same measure, in the same setting: as for `CNC(=O)c1cncc(/C=C/c2ccccc2C)c1`, the figure is 4.29%.
As for `CS(=O)(=O)CCNCc1ccc(-c2ccc3ncnc(Nc4ccc(OCc5ccccc5)cc4)c3c2)o1`, the inhibition is 9.54%.
In the case of `CS(=O)(=O)CCNCc1ccoc1-c1ccc2ncnc(Nc3ccc(OCc4ccccc4)cc3)c2c1`, the inhibition came out at 4.12%.
Same read-out and setting: the value for `COc1cc2c(cc1Nc1nc(Nc3cccc(F)c3C(N)=O)c3cc[nH]c3n1)N(C(=O)CN1CCN(C(C)C)CC1)CC2` was 1.54%.
On to `CN1CCC(n2cnc(-c3ccc(F)cc3)c2-c2ccnc(NCCO)n2)CC1`, for which the inhibition is 2.55%.
As for `CCn1c(-c2nonc2N)nc2cncc(C(=O)NCCNC)c21`, the inhibition is 2.4%.
Take `OCCCNc1nccc(-c2c(-c3ccc(F)cc3)nn3cc(C(F)(F)F)ccc23)n1`: the inhibition stood at 1.78%.
Consider `NS(=O)(=O)c1ccc(N/N=C2\C(=O)Nc3ccc(C(=O)NCc4ccncc4)cc32)cc1`, for which the inhibition worked out at 4.07%.
In the case of `CC1(C)CC(n2cnc(-c3ccc(F)cc3)c2-c2ccnc(N)n2)CC(C)(C)N1`, the inhibition amounted to 0.2%.
`COC(=O)Nc1nc2ccc(Oc3ccc(NC(=O)Nc4cc(C(F)(F)F)ccc4F)cc3)cc2s1`: the inhibition stood at 4.21%.
Take `COc1c(C(N)=O)cc(-c2ccc(Cl)cc2)cc1-c1ccc(S(N)(=O)=O)cc1`: the inhibition is 1.57%.

The next experiment shares this target. The settings on record: at 1 µM.
Regarding `O=C1Nc2ccccc2/C1=C1\CCc2cc(O)ccc21`, the inhibition turned out to be 13.6%.
Still for that read-out and setting: the value for `CCS(=O)(=O)c1ccc(OC)c(Nc2ncc(-c3cccc(C(C)=O)c3)o2)c1` was 65.9%.
On the same count and under the same terms, the value for `Cc1ccc(-c2cc3c(NC(=O)C4CC4)ncnc3o2)cc1` was 23.7%.
Consider `COc1ccc(-c2nn3ncccc3c2-c2ccnc(Nc3ccc(F)c(F)c3)n2)cc1`, for which the inhibition came out at 85.2%.
As to `O=C(Nc1n[nH]c2nnc(-c3cccnc3)cc12)C1CC1`, the inhibition came to 7.01%.
Regarding `O=C(O[C@H]1CN[C@H](C#Cc2cc3ncnc(Nc4ccc5c(ccn5Cc5cc(F)ccc5F)c4)c3s2)C1)N1CCOCC1`, the inhibition worked out at 8.22%.
Still for that read-out and setting: the value for `COc1cccc(Nc2nccc(-c3cnn4ncccc34)n2)c1` was 20.5%; that for `Nc1nccc(-c2c(-c3ccc(F)cc3)ncn2C2CCNCC2)n1` was 11.9% and 16.2%; that for `NC(=O)c1ccc2c(-c3ccnc(NCCCO)n3)c(-c3ccc(F)cc3)nn2c1` was 10.9%.
With `CS(=O)(=O)Nc1ccc(-c2cc(-c3ccccc3)cc(C(N)=O)c2N)cc1`, the inhibition is 4.67%.
In the case of `CS(=O)(=O)Nc1ccc(-c2ccc3c(NC(=O)C4CC4)n[nH]c3c2)cc1`, the inhibition was 4.94%.
Still for that read-out and setting: the value for `Cn1c(-c2nonc2N)nc2cnccc21` was 1.42%; that for `CC1=C(C(=O)Nc2ccc3[nH]ncc3c2)C(c2ccc(F)cc2)N=C(c2ccc(C(F)(F)F)nc2)N1` (configuration not stated) was 4.23%.
Still for that read-out and setting: the value for `c1ccc(-c2n[nH]cc2-c2ccnc(-c3ccc(OCCn4ccnc4)cc3)c2)nc1` was 8.13%; that for `CS(=O)(=O)CCNCc1ccc(-c2ccc3ncnc(Nc4ccc(OCc5cccc(C(F)(F)F)c5)cc4)c3c2)o1` was 5.33%; that for `FC(F)(F)CNc1nccc(-c2cnn3ncccc23)n1` was 1.55%.
`COc1ccc2ncn(-c3cc(O[C@H](C)c4ccccc4C(F)(F)F)c(C(N)=O)s3)c2c1`: the inhibition amounted to 1.07%.
Still for that read-out and setting: as for `N#Cc1cccc(Nc2ncc(-c3ccccc3)o2)c1`, the figure is 17.7%.
Same read-out and setting: the value for `CCN1CCC(C(=O)Nc2n[nH]c3nnc(-c4cccc(F)c4F)cc23)CC1` was -0.1%.
Still for that read-out and setting: the value for `CNC(=O)c1ncccc1Nc1nc(Nc2cc3c(cc2OC)CCCN3C(=O)CN(C)C)nc2[nH]ccc12` was -1.63%; that for `CNC(=O)c1cncc(/C=C/c2ccccc2C)c1` was 9.93%; that for `CS(=O)(=O)CCNCc1ccc(-c2ccc3ncnc(Nc4ccc(OCc5ccccc5)cc4)c3c2)o1` was 42.1%.
Turning to `CS(=O)(=O)CCNCc1ccoc1-c1ccc2ncnc(Nc3ccc(OCc4ccccc4)cc3)c2c1`, the inhibition is 21.9%.
For the compound `COc1cc2c(cc1Nc1nc(Nc3cccc(F)c3C(N)=O)c3cc[nH]c3n1)N(C(=O)CN1CCN(C(C)C)CC1)CC2`, the inhibition turned out to be 1.04%.
As to `CN1CCC(n2cnc(-c3ccc(F)cc3)c2-c2ccnc(NCCO)n2)CC1`, the inhibition is 8.81%.
The same measure, in the same setting: as for `CCn1c(-c2nonc2N)nc2cncc(C(=O)NCCNC)c21`, the figure is 5.52%; as for `OCCCNc1nccc(-c2c(-c3ccc(F)cc3)nn3cc(C(F)(F)F)ccc23)n1`, 1.85%.
The same measure, in the same setting: as for `NS(=O)(=O)c1ccc(N/N=C2\C(=O)Nc3ccc(C(=O)NCc4ccncc4)cc32)cc1`, the figure is 17.1%; as for `CC1(C)CC(n2cnc(-c3ccc(F)cc3)c2-c2ccnc(N)n2)CC(C)(C)N1`, 7.25%.
On the same count and under the same terms, as for `COC(=O)Nc1nc2ccc(Oc3ccc(NC(=O)Nc4cc(C(F)(F)F)ccc4F)cc3)cc2s1`, the figure is 11.5%; as for `COc1c(C(N)=O)cc(-c2ccc(Cl)cc2)cc1-c1ccc(S(N)(=O)=O)cc1`, 4.52%.
